This is an account of results in PubChem BioAssay (Tox21).

Results filed as inconclusive are left out. Calls of active or inactive are those of the source. Unless noted, calls come from the whole dose curve; as a rule, active = well fitted cell-killing curve with a large enough effect in the repeat runs; inconclusive = weak or mixed curves, or effect the other way; inactive = flat fitted curve, though single readings scatter.
% is set by controls: 0 for no effect and ±100 for the full control effect; potency is the fitted concentration of half-maximal effect.

One test is described as follows: Nuclear factor erythroid 2-related factor 2/antioxidant responsive element (Nrf2/ARE) small molecule agonists: qHTS cell viability counter screen in human keratinocytes (AID 1919968). Note: nearly all actives have a fitted effect of over 55% in size. As to conditions: KeratinoSens HaCaT ARE cells viability, CellTiter-Fluor, 24 h; series mostly up to 92.4 µM; activity change, negative = cytotoxicity: at the top concentration. In a few lines: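 Cells of the KeratinoSens line were plated at 1,500 per well and left for 5 h before compound transfer from DMSO stocks. After a 23 h incubation (37 C, 5% CO2), CellTiter-Fluor was added. Signal was taken as fluorescence intensity 1 h later.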
As for `ClCBr`, the “activity change, negative = cytotoxicity” value is -0.226% (inactive).

As for `O=C1CN=C(c2ccccc2)c2cc([N+](=O)[O-])ccc2N1`, the “activity change, negative = cytotoxicity” value was 3.66% [at 42.5 µM] (inactive).

Consider `C#CC(C)(C)O`, for which the “activity change, negative = cytotoxicity” value was -1.32% (inactive).

As for `Brc1cccc(-c2ccccc2)c1`, the “activity change, negative = cytotoxicity” value was 0.323% (inactive).

In the case of `CC[N+]1(CCOC(=O)C(O)(c2ccccc2)c2ccccc2)CCCCC1`, the “activity change, negative = cytotoxicity” value was -0.0992% [at 42.5 µM] (inactive).

As to `CCCCOC(=O)c1ccccc1N`, the “activity change, negative = cytotoxicity” value was -2.7% (inactive).

As for `ClCCCCBr`, the “activity change, negative = cytotoxicity” value was 1.68% (inactive).

For the molecule `O=S(=O)(Cl)c1ccccc1`, the “activity change, negative = cytotoxicity” value is 0.191% (inactive).

On to `CC(C)CC(N(C)C)C1(c2ccc(Cl)cc2)CCC1` (stereo not drawn), for which the “activity change, negative = cytotoxicity” value was -2.83% [at 42.5 µM] (inactive).

For the molecule `C[N+]1(CCC(C(N)=O)(c2ccccc2)c2ccccc2)CCCCC1`, the “activity change, negative = cytotoxicity” value was 0.583% [at 42.5 µM] (inactive).

`Nc1ccc([N+](=O)[O-])cc1[N+](=O)[O-]`: the “activity change, negative = cytotoxicity” value was -25.8% (inactive).

For `ClCCCCCCCl`, the “activity change, negative = cytotoxicity” value is 12.2% (inactive).

For the molecule `CCNc1nc(NC(C)C(C)C)nc(SC)n1` (stereo not drawn), the “activity change, negative = cytotoxicity” value is 5.66% (inactive).

Consider `CC(C)CC(C)Nc1ccc(Nc2ccccc2)cc1` (stereo not drawn), for which the Potency is 53.5 µM (active).

Take `CC1(C)COP(Oc2ccccc2)OC1`: the “activity change, negative = cytotoxicity” value was 0.529% (inactive).

In the case of `CNC(=O)O/N=C(\C)SC`, the “activity change, negative = cytotoxicity” value was 4.92% (inactive).

For the molecule `C[C@H](N)C(=O)c1ccccc1`, the “activity change, negative = cytotoxicity” value was -11.2% (inactive).

Take `O=C1OC(=O)C2C1C1(Cl)C(Cl)=C(Cl)C2(Cl)C1(Cl)Cl` (stereo not drawn): the “activity change, negative = cytotoxicity” value is 2.1% (inactive).

With `Nc1cc2c3c(c1)C(c1ccccc1)=N[C@@H](NC(=O)c1cccnc1)C(=O)N3CC2`, the “activity change, negative = cytotoxicity” value was -1.33% (inactive).

For the molecule `O=C(Nc1ccc(F)cc1F)c1cccnc1Oc1cccc(C(F)(F)F)c1`, the “activity change, negative = cytotoxicity” value was 0.464% (inactive).

`CC(C)C(Br)C(=O)NC(N)=O` (stereo not drawn): the “activity change, negative = cytotoxicity” value is 2.66% [at 42.5 µM] (inactive).

Consider `CCC1(c2cccc(O)c2)CCCCN(C)C1` (stereo not drawn), for which the “activity change, negative = cytotoxicity” value was 22.4% [at 42.5 µM] (inactive).

In the case of `Fc1ccc(C2(Cn3cncn3)OC2c2ccccc2Cl)cc1` (stereo not drawn), the “activity change, negative = cytotoxicity” value is 0.37% (inactive).

For the molecule `O=C(O)[C@H](O)[C@@H](O)C(=O)O`, the “activity change, negative = cytotoxicity” value is -0.777% (inactive).

On to `CN1C(=O)COc2c(C(=O)NC3CN4CCC3CC4)cc(Cl)cc21` (stereo not drawn), for which the “activity change, negative = cytotoxicity” value is 5.09% [at 42.5 µM] (inactive).

Turning to `COc1c2c(cc3c1OCO3)CCN(C)C2`, the “activity change, negative = cytotoxicity” value is 0.224% [at 42.5 µM] (inactive).

On to `O=[N+]([O-])c1cc(Cl)c(Cl)cc1Cl`, for which the “activity change, negative = cytotoxicity” value is -0.648% (inactive).

For `ClC(Cl)C(Cl)(Cl)Cl`, the “activity change, negative = cytotoxicity” value was -5.31% (inactive).

For the molecule `c1ccc(Nc2ccc(Nc3ccccc3)cc2)cc1`, the “activity change, negative = cytotoxicity” value was 1.67% (inactive).

On to `Cc1cnc2c(C(=O)O)c(Cl)ccc2c1`, for which the “activity change, negative = cytotoxicity” value was -5.16% (inactive).

Take `Cc1ccn2nc(S(=O)(=O)Nc3c(F)cccc3F)nc2n1`: the “activity change, negative = cytotoxicity” value was -1.2% (inactive).

For `CCCCC(CC)COP(=O)(Oc1ccccc1)Oc1ccccc1` (stereo not drawn), the “activity change, negative = cytotoxicity” value was 20.5% (inactive).

With `C[C@]12CC[C@@H]3c4ccc(OC(=O)N(CCCl)CCCl)cc4CC[C@H]3[C@@H]1CC[C@@H]2O`, the “activity change, negative = cytotoxicity” value is 2.31% [at 42.5 µM] (inactive).

As to `CC(C)(N)Cc1ccc(Cl)cc1`, the “activity change, negative = cytotoxicity” value was 6.06% [at 42.5 µM] (inactive).

On to `N#Cc1c2ccccc2cc2ccccc12`, for which the “activity change, negative = cytotoxicity” value is 9.81% (inactive).

As for `N#Cc1c[nH]cc1-c1cccc2c1OC(F)(F)O2`, the “activity change, negative = cytotoxicity” value is -12.6% (inactive).

With `C=CC(=O)OCC`, the “activity change, negative = cytotoxicity” value was 1.5% (inactive).

As to `CNC(=O)O/N=C(\C)C(C)S(C)(=O)=O` (stereo not drawn), the “activity change, negative = cytotoxicity” value was 3.53% [at 872 µM] (inactive).

With `Cc1ccc2cc3c(ccc4ccccc43)c3c2c1CC3`, the “activity change, negative = cytotoxicity” value is 6.74% [at 42.5 µM] (inactive).

A short description of a further test: Nuclear factor erythroid 2-related factor 2/antioxidant responsive element (Nrf2/ARE) small molecule agonists: luciferase reporter gene qHTS assay in human keratinocytes (AID 1919969; calls by dose curve; note: nearly all actives have a fitted effect of over 35% in size). As to conditions: KeratinoSens HaCaT ARE-luciferase, luminescence, 24 h; series mostly up to 92.4 µM; activity, positive = activation: at the top concentration. Background: A reporter such as luciferase makes a cellular process visible.
As for `ClCBr`, the “activity, positive = activation” value was -0.659% (inactive).

Take `O=C1CN=C(c2ccccc2)c2cc([N+](=O)[O-])ccc2N1`: the “activity, positive = activation” value is 4.11% [at 42.5 µM] (inactive).

`C#CC(C)(C)O`: the “activity, positive = activation” value was -3.66% (inactive).

For the molecule `Brc1cccc(-c2ccccc2)c1`, the “activity, positive = activation” value is 0.883% (inactive).

For `CC[N+]1(CCOC(=O)C(O)(c2ccccc2)c2ccccc2)CCCCC1`, the “activity, positive = activation” value was 5.05% [at 42.5 µM] (inactive).

As for `CCCCOC(=O)c1ccccc1N`, the “activity, positive = activation” value was 20% (inactive).

Consider `ClCCCCBr`, for which the “activity, positive = activation” value was 2.61% (inactive).

For `O=S(=O)(Cl)c1ccccc1`, the “activity, positive = activation” value was -4.04% (inactive).

Regarding `CC(C)CC(N(C)C)C1(c2ccc(Cl)cc2)CCC1` (stereo not drawn), the “activity, positive = activation” value was 7.16% [at 42.5 µM] (inactive).

`C[N+]1(CCC(C(N)=O)(c2ccccc2)c2ccccc2)CCCCC1`: the “activity, positive = activation” value was 1.22% [at 42.5 µM] (inactive).

Turning to `Nc1ccc([N+](=O)[O-])cc1[N+](=O)[O-]`, the “activity, positive = activation” value was -4.31% (inactive).

For the molecule `ClCCCCCCCl`, the “activity, positive = activation” value is -8.14% (inactive).

As to `CCNc1nc(NC(C)C(C)C)nc(SC)n1` (stereo not drawn), the “activity, positive = activation” value was 1.65% (inactive).

On to `CC(C)CC(C)Nc1ccc(Nc2ccccc2)cc1` (stereo not drawn), for which the Potency was 23.9 µM (active).

Consider `CC1(C)COP(Oc2ccccc2)OC1`, for which the “activity, positive = activation” value is 14% (inactive).

For the molecule `CNC(=O)O/N=C(\C)SC`, the “activity, positive = activation” value was -8.03% (inactive).

Regarding `C[C@H](N)C(=O)c1ccccc1`, the “activity, positive = activation” value was 5.68% (inactive).

Turning to `O=C1OC(=O)C2C1C1(Cl)C(Cl)=C(Cl)C2(Cl)C1(Cl)Cl` (stereo not drawn), the “activity, positive = activation” value is 0.309% (inactive).

Regarding `Nc1cc2c3c(c1)C(c1ccccc1)=N[C@@H](NC(=O)c1cccnc1)C(=O)N3CC2`, the “activity, positive = activation” value was -9.76% (inactive).

On to `O=C(Nc1ccc(F)cc1F)c1cccnc1Oc1cccc(C(F)(F)F)c1`, for which the “activity, positive = activation” value is 11.4% (inactive).

`CC(C)C(Br)C(=O)NC(N)=O` (stereo not drawn): the “activity, positive = activation” value is 1.89% [at 42.5 µM] (inactive).

Take `CCC1(c2cccc(O)c2)CCCCN(C)C1` (stereo not drawn): the “activity, positive = activation” value was 4.81% [at 42.5 µM] (inactive).

Take `Fc1ccc(C2(Cn3cncn3)OC2c2ccccc2Cl)cc1` (stereo not drawn): the “activity, positive = activation” value is -14.7% (inactive).

With `O=C(O)[C@H](O)[C@@H](O)C(=O)O`, the “activity, positive = activation” value was -6.74% (inactive).

As for `CN1C(=O)COc2c(C(=O)NC3CN4CCC3CC4)cc(Cl)cc21` (stereo not drawn), the “activity, positive = activation” value is -8.72% [at 42.5 µM] (inactive).

`COc1c2c(cc3c1OCO3)CCN(C)C2`: the “activity, positive = activation” value was 0.534% [at 42.5 µM] (inactive).

As to `O=[N+]([O-])c1cc(Cl)c(Cl)cc1Cl`, the “activity, positive = activation” value was 11.6% (inactive).

Regarding `ClC(Cl)C(Cl)(Cl)Cl`, the “activity, positive = activation” value was -1.51% (inactive).

With `c1ccc(Nc2ccc(Nc3ccccc3)cc2)cc1`, the Potency was 27.2 µM (active).

As to `Cc1cnc2c(C(=O)O)c(Cl)ccc2c1`, the “activity, positive = activation” value was -9.13% (inactive).

Consider `Cc1ccn2nc(S(=O)(=O)Nc3c(F)cccc3F)nc2n1`, for which the “activity, positive = activation” value is -9.99% (inactive).

Take `CCCCC(CC)COP(=O)(Oc1ccccc1)Oc1ccccc1` (stereo not drawn): the Potency is 30.6 µM (active).

In the case of `C[C@]12CC[C@@H]3c4ccc(OC(=O)N(CCCl)CCCl)cc4CC[C@H]3[C@@H]1CC[C@@H]2O`, the “activity, positive = activation” value is -14.9% [at 42.5 µM] (inactive).

As for `CC(C)(N)Cc1ccc(Cl)cc1`, the “activity, positive = activation” value was -2.17% [at 42.5 µM] (inactive).

For `N#Cc1c2ccccc2cc2ccccc12`, the “activity, positive = activation” value was 4.3% (inactive).

As to `N#Cc1c[nH]cc1-c1cccc2c1OC(F)(F)O2`, the “activity, positive = activation” value is -8.51% (inactive).

Regarding `C=CC(=O)OCC`, the “activity, positive = activation” value is -7.17% (inactive).

For `CNC(=O)O/N=C(\C)C(C)S(C)(=O)=O` (stereo not drawn), the Potency was 708 µM (active).

Consider `Cc1ccc2cc3c(ccc4ccccc43)c3c2c1CC3`, for which the “activity, positive = activation” value was 14.2% [at 42.5 µM] (inactive).
